Potency and viability data for 20 compounds are collected here from PubChem BioAssay (NCATS).

Assay [1] in a line: Quantitative High-Throughput drug screen in 47 multiple myeloma cell lines against the NCATS MIPE library collection: OPM1_PLB cell viability assay (AID 1918989). Further: nearly all actives have a fitted effect of over 40% in size. The method in brief:
(§1)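 500 cells/well; MIPE 4.0 drugs pin-transferred; 48 h, 37C, 5% CO2. CellTiter-Glo, 5 min RT, luminescence. Controls: DMSO 100%, media 0%.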

The nature of assay [2]: Quantitative High-Throughput drug screen in 47 multiple myeloma cell lines against the NCATS MIPE library collection: SKMM1_PLB cell viability assay (AID 1919863). Further: nearly all actives have a fitted effect of over 35% in size. On viability: series mostly up to about 46 µM. The note with it: SKMM1 myeloma viability, CellTiter-Glo ATP, 48 h; viability: stronger effect = lower value. The method in brief: as §1
For orientation: In ATP-based viability assays light output follows the ATP content of the culture.

The nature of assay [3]: Quantitative High-Throughput drug screen in 47 multiple myeloma cell lines against the NCATS MIPE library collection: XG6_PLB cell viability assay (AID 1919865). Further: nearly all actives have a fitted effect of over 40% in size. Put shortly:
as §1

A short description of assay [4]: Quantitative High-Throughput drug screen in 47 multiple myeloma cell lines against the NCATS MIPE library collection: XG1_PLB cell viability assay (AID 1919866). Further: nearly all actives have a fitted effect of over 35% in size. The method in brief:
as §1

A short description of assay [5]: Quantitative High-Throughput drug screen in 47 multiple myeloma cell lines against the NCATS MIPE library collection: UTMC2_PLB cell viability assay (AID 1919868). Further: nearly all actives have a fitted effect of over 55% in size. Put shortly: as §1
The nature of assay [6]: Quantitative High-Throughput drug screen in 47 multiple myeloma cell lines against the NCATS MIPE library collection: PE2_PLB cell viability assay (AID 1919869). Further: nearly all actives have a fitted effect of over 35% in size. Put shortly:
as §1

Assay [7] in a line: Quantitative High-Throughput drug screen in 47 multiple myeloma cell lines against the NCATS MIPE library collection: PCM6_Riken cell viability assay (AID 1919870). Further: nearly all actives have a fitted effect of over 30% in size. Put shortly: as §1
Assay [8] is described as follows: Quantitative High-Throughput drug screen in 47 multiple myeloma cell lines against the NCATS MIPE library collection: RPMI8226_ATCC cell viability assay (AID 1919871). Further: nearly all actives have a fitted effect of over 30% in size. The method in brief: as §1
Assay [9] is described as follows: Quantitative High-Throughput drug screen in 47 multiple myeloma cell lines against the NCATS MIPE library collection: U266_ATCC cell viability assay (AID 1919864). Further: nearly all actives have a fitted effect of over 35% in size. The method in brief:
as §1

Assay [10] is described as follows: Quantitative High-Throughput drug screen in 47 multiple myeloma cell lines against the NCATS MIPE library collection: VP6_DJ cell viability assay (AID 1919867). Further: nearly all actives have a fitted effect of over 40% in size. The method in brief:
as §1

The structures appear in SMILES notation. Inconclusive results are not listed. Values without a mark were called inactive. Active and inactive are the calls of the source. The call rests on the fitted dose curve; in most records, active means well fitted cell-killing curve with a large enough effect; inconclusive means small, poorly fitted or top-dose-only effect, or effect the other way; inactive means no such curve, though single readings can be large or run the other way.
Potency means the concentration at half of the fitted maximal effect.

As usually defined, the viability is a read-out of living cells in per cent, often relative to untreated cells. Take `COc1ncnc(NS(=O)(=O)c2ccc(N)cc2)c1OC`: the Potency entry in assay [1], in assay [3], in [4], in assay [5], in assay [6] and in [7] was “inactive” throughout. Also, the Potency result in assay [8] was “inactive”. Further, the viability in assay [2] was 128%.
On to `COc1ccc2cc3[n+](cc2c1OC)CCc1cc2c(cc1-3)OCO2`, for which the Potency in assay [1] was 18.7 µM (active); in assay [2] it was 14.8 µM (active); in assay [9], 9.35 µM (active); in assay [3] it was 16.6 µM (active); in assay [4] it was 16.6 µM (active); in [10], 7.43 µM (active). Moreover, the Potency in assay [5] is 3.32 µM (active); in assay [6], 14.8 µM (active); in [7], 11.8 µM (active).
Regarding `Nc1[nH]c(=O)ncc1F`, the Potency result in assay [1], in assay [5] and in assay [6] was “inactive” throughout. In assay [2], the viability is 117%. Moreover, the figures for the Potency in assay [9], in assay [3] and in assay [10] were 2.64 µM (active), 26.4 µM (active) and 20.9 µM (active), respectively.
As for `CN1CCCC(n2nc(Cc3ccc(Cl)cc3)c3ccccc3c2=O)CC1` (stereo unspecified), the Potency in assay [1] is 2.64 µM (active); in assay [2], 20.9 µM (active); in assay [9] it was 2.64 µM (active); in [3], 1.05 µM (active); in assay [4], 1.48 µM (active); in assay [5], 1.87 µM (active). Further, the Potency in [6] was 7.43 µM (active); in assay [7] it was 3.32 µM (active).
Turning to `N=C(N)c1ccc(OCCCCCOc2ccc(C(=N)N)cc2)cc1`, the Potency was 11.8 µM (active) in assay [1]; 20.9 µM (active) in [2]; 23.5 µM (active) in assay [9]; 16.6 µM (active) in assay [3]; 4.69 µM (active) in assay [4]; 2.09 µM (active) in [10]. Further, the Potency in assay [6], in assay [7] and in [8] was 5.9 µM (active) in each case.
On to `CCN(CC)CCn1c(=O)c(Cc2ccc(OC)cc2)nc2ccccc21`, for which the Potency result in assay [1], in assay [9], in [6], in [7] and in assay [8] was “inactive” each time. For the same compound, the viability in [2] was 134%.
Consider `CO[C@@]12[C@H](COC(N)=O)C3=C(C(=O)C(C)=C(N)C3=O)N1C[C@@H]1N[C@@H]12`, for which the Potency in assay [1] is 26.4 µM (active); in assay [2], 20.9 µM (active); in [9] it was 20.9 µM (active); in assay [4] it was 20.9 µM (active); in assay [10] it was 20.9 µM (active); in assay [6] it was 20.9 µM (active). Also, in assay [7], the Potency is 20.9 µM (active).
On to `CCOC(=O)[C@H](CCc1ccccc1)N[C@H]1CS[C@H](c2cccs2)CN(CC(=O)O)C1=O`, for which the Potency in [1] was 5.9 µM (active); in assay [2], 14.8 µM (active); in [3], 2.35 µM (active); in assay [4], 0.935 µM (active); in assay [5] it was 11.8 µM (active); in [7], 1.05 µM (active). The Potency in [8] is 16.6 µM (active).
For `CC1=C(C(=O)O)N2C(=O)[C@@H](NC(=O)C(N)c3ccccc3)[C@H]2SC1` (stereo partly specified), the Potency result in assay [1], in assay [3], in assay [10], in assay [5], in [6] and in assay [7] was “inactive” throughout. Also, the viability in [2] was 130%.
Consider `COc1cc2nc(N3CCCN(C)CC3)nc(NC3CCN(Cc4ccccc4)CC3)c2cc1OC`, for which the Potency in assay [1] was 2.35 µM (active); in assay [2] it was 7.43 µM (active); in assay [9], 2.35 µM (active); in assay [3] it was 2.35 µM (active); in [4] it was 2.96 µM (active); in [6] it was 2.35 µM (active). Moreover, the Potency is 3.72 µM (active) in assay [7] and 9.35 µM (active) in [8].
Take `NC(=O)N1c2ccccc2CC(=O)c2ccccc21`: the Potency entry in [1], in assay [3], in [4], in assay [10], in [6] and in assay [7] was “inactive” throughout. Moreover, the Potency result in assay [8] was “inactive”. Moreover, the viability in assay [2] is 118%.
`C1CCC(C(CC2CCCCN2)C2CCCCC2)CC1` (stereo unspecified): the Potency in assay [1] was 10.5 µM (active); in assay [2], 18.7 µM (active); in [3], 20.9 µM (active); in assay [4] it was 13.2 µM (active); in assay [10], 8.33 µM (active); in assay [5], 13.2 µM (active). Further, the Potency is 18.7 µM (active) in assay [6], 10.5 µM (active) in assay [7] and 11.8 µM (active) in assay [8].
In the case of `O=C(N[C@H](CO)[C@H](O)c1ccc([N+](=O)[O-])cc1)C(Cl)Cl`, the Potency entry in [1] and in assay [3] was “inactive” in each case. Further, the viability in assay [2] was 115%.
In the case of `CCCCc1oc2ccc(NS(C)(=O)=O)cc2c1C(=O)c1ccc(OCCCN(CCCC)CCCC)cc1`, the Potency in assay [1] was 13.2 µM (active); in assay [2], 18.7 µM (active); in [9] it was 14.8 µM (active); in assay [3] it was 8.33 µM (active); in [4], 11.8 µM (active); in assay [6], 23.5 µM (active). In addition, the Potency in [7] is 11.8 µM (active); in assay [8], 16.6 µM (active).
`CCc1c2c(nc3ccc(OC(=O)N4CCC(N5CCCCC5)CC4)cc13)-c1cc3c(c(=O)n1C2)COC(=O)[C@]3(O)CC`: the Potency in assay [1] is 13.2 µM (active); in [2] it was 0.526 µM (active); in assay [9], 0.166 µM (active); in assay [3] it was 0.418 µM (active); in assay [10] it was 1.18 µM (active); in assay [5], 0.418 µM (active). Also, the Potency is 0.935 µM (active) in assay [6], 13.2 µM (active) in [7] and 0.372 µM (active) in assay [8].
Take `CN(C)CCc1c[nH]c2ccc(CS(=O)(=O)N3CCCC3)cc12`: the Potency entry in assay [1], in assay [9] and in assay [8] was “inactive” throughout. In addition, the viability in assay [2] is 119%. In addition, the Potency in assay [4] is 20.9 µM (active).
Take `Nc1nc(N)nc(-c2cc(Cl)ccc2Cl)n1`: the Potency result in [1], in [9], in assay [4], in assay [7] and in assay [8] was “inactive” each time. For the same compound, the viability in assay [2] was 131%.
With `CNS(=O)(=O)CCc1ccc2[nH]cc(C3CCN(C)CC3)c2c1`, the Potency in assay [1] was 5.26 µM (active); in assay [2], 4.18 µM (active); in [3] it was 0.372 µM (active); in [4] it was 0.743 µM (active); in [5], 1.05 µM (active); in assay [6], 1.66 µM (active). Besides, the Potency entry in [7] is “inactive”.
As for `COc1ccccc1OCC(O)COC(N)=O` (stereo unspecified), the Potency entry in assay [1], in [9], in assay [3], in assay [4], in assay [5] and in assay [6] was “inactive” in each case. The Potency result in assay [7] and in assay [8] was “inactive” throughout. For the same compound, the viability in assay [2] was 136%.
For `CC(=O)[C@H]1CC[C@H]2[C@@H]3CC=C4C[C@@H](O)CC[C@]4(C)[C@H]3CC[C@]12C`, the Potency entry in [1], in assay [3], in assay [4], in [6] and in [7] was “inactive” throughout. For the same compound, the viability in assay [2] was 123%.
